The source of these data is article PMC7862700, “An all-to-all approach to the identification of sequence-specific readers for epigenetic DNA modifications on cytosine”.

Holding throughout (assay): DAPPL (digital affinity profiling via proximity ligation, sequencing); 10 mM Tris-HCl pH 7.5, 50 mM NaCl, 1 mM DTT, 4% glycerol, room temperature, 30 min; GST-TFs on glutathione beads, 16-mer random dsDNA library, 0.1% formaldehyde crosslink after washing; high values mean tight binding
The target in one assay is T1, FEV (Homo sapiens, UniProt Q99581 1-238).
T1 sequence: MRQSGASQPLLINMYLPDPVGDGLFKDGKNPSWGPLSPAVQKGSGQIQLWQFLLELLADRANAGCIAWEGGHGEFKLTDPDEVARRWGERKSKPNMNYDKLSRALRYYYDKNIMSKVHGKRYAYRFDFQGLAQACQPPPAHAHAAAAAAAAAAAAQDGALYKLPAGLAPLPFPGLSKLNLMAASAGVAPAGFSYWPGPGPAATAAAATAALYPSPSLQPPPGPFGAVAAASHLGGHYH
As to conditions: protein: recombinant; tags: N-terminal GST; dsDNA, one strand shown. The procedure, abridged: (§1)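 Human transcription factors were made in yeast as GST fusions, captured on glutathione beads and barcoded with DNA. With a tag-only sample included, the pool was incubated with 200 nmole of a random double-stranded 16-mer DNA library in Tris/NaCl/DTT/glycerol buffer at room temperature for 30 min, then crosslinked with 0.1% formaldehyde after washing, ligated by proximity, amplified and sequenced. For binding signal, each hexamer's read frequency for a factor is divided by its frequency for the tag-only sample.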

For the next assay, the target named is ETV5 (Homo sapiens, UniProt P41161 1-510). The conditions noted are these: protein: recombinant; tags: N-terminal GST; dsDNA, one strand shown. The method in brief: as §1
The target in the next assay is HSF1 (Homo sapiens, UniProt Q00613 1-529). The conditions noted are these: protein: recombinant; tags: N-terminal GST; chain copies: 3; dsDNA, one strand shown. The procedure, abridged:
as §1

For a further assay, the target named is T2, SPIC (Homo sapiens, UniProt Q8N5J4 1-248).
T2 sequence: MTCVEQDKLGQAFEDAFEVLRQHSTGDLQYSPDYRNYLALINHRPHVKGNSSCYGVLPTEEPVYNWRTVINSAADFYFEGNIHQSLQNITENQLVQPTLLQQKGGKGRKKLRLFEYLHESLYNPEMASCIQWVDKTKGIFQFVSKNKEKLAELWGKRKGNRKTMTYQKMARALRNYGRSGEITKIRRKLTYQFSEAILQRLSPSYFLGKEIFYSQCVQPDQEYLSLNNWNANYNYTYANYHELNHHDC
The conditions noted are these: protein: recombinant; tags: N-terminal GST; dsDNA, one strand shown. The procedure, abridged:
as §1

The target in the next assay is ELF4 (Homo sapiens, UniProt Q99607 1-663). As to conditions: protein: recombinant; tags: N-terminal GST; dsDNA, one strand shown. The procedure, abridged:
as §1

The next assay concerns the target T3, ELK4 (Homo sapiens, UniProt P28324-2 1-405).
T3 sequence: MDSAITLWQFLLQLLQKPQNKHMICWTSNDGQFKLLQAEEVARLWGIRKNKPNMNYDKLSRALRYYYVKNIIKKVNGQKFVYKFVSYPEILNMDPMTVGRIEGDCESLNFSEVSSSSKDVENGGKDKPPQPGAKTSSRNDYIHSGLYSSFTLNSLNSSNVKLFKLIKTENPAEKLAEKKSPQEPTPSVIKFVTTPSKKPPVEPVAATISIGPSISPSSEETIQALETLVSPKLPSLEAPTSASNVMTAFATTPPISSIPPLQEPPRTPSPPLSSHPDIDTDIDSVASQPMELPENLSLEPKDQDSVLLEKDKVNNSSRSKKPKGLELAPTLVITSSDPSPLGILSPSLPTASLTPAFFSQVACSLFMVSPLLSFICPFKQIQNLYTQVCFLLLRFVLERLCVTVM
The conditions noted are these: protein: recombinant; tags: N-terminal GST; dsDNA, one strand shown. The procedure, abridged:
as §1

The next assay deals with T4, ETV2 (Homo sapiens, UniProt O00321 1-342).
T4 sequence: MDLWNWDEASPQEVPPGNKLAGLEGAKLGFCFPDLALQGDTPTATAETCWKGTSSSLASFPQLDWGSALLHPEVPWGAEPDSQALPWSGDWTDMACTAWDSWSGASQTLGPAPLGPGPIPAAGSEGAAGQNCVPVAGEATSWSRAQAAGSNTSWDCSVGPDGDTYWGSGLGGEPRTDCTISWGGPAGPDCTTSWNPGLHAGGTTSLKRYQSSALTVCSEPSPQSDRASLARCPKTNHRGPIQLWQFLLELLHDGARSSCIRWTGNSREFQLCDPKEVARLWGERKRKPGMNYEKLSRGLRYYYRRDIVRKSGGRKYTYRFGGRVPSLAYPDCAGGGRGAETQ
As to conditions: protein: recombinant; tags: N-terminal GST; dsDNA, one strand shown. The procedure, abridged: as §1

The target in a further assay is T5, ELF3 (Homo sapiens, UniProt P78545 1-371).
T5 sequence: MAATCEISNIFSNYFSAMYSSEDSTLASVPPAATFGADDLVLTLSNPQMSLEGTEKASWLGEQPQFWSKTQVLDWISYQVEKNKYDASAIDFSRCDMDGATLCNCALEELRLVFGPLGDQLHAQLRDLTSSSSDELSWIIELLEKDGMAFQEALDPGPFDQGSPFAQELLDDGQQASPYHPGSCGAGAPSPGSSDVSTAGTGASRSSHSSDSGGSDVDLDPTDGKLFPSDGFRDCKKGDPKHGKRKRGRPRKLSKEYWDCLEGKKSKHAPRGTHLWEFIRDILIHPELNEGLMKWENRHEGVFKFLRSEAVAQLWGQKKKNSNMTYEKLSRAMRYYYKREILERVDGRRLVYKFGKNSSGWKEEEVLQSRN
The conditions noted are these: protein: recombinant; tags: N-terminal GST; dsDNA, one strand shown. The method in brief: as §1

Another assay deals with CRX (Homo sapiens, UniProt O43186 1-299). As to conditions: protein: recombinant; tags: N-terminal GST; dsDNA, one strand shown. The method in brief: as §1
For a further assay, the target named is ETV1 (Homo sapiens, UniProt P50549 1-477). The conditions noted are these: protein: recombinant; tags: N-terminal GST; dsDNA, one strand shown. The procedure, abridged: as §1
In the next assay the target is T6, ERF (Homo sapiens, UniProt P50548 1-548).
T6 sequence: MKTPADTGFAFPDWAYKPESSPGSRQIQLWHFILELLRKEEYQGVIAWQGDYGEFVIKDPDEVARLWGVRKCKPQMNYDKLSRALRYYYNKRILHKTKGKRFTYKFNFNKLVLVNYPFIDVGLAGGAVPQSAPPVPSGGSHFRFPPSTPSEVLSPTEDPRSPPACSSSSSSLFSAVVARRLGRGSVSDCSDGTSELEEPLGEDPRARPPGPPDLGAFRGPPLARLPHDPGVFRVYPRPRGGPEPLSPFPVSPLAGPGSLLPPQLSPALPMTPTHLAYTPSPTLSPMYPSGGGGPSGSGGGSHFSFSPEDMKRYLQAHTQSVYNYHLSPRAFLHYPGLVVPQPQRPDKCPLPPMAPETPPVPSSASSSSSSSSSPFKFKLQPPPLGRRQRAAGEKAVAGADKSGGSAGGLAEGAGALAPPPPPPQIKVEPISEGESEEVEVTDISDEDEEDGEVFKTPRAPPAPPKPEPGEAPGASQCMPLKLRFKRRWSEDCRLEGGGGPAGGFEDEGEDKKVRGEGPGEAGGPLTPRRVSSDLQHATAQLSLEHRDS
As to conditions: protein: recombinant; tags: N-terminal GST; dsDNA, one strand shown. The procedure, abridged: as §1

A further assay concerns the target T7, ETV3L (Homo sapiens, UniProt Q6ZN32 1-361).
T7 sequence: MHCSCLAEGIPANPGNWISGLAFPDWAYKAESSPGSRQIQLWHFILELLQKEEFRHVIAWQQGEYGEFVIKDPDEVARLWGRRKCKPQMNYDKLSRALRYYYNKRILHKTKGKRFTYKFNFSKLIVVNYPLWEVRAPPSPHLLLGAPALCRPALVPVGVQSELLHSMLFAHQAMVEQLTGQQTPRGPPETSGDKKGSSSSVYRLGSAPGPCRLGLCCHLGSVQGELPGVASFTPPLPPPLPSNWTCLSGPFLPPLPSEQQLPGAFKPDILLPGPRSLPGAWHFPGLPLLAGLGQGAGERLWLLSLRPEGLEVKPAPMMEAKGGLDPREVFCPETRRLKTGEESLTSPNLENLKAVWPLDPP
The conditions noted are these: protein: recombinant; tags: N-terminal GST; dsDNA, one strand shown. The procedure, abridged: as §1

The target in a further assay is T8, ETS2 (Homo sapiens, UniProt P15036 1-469).
T8 sequence: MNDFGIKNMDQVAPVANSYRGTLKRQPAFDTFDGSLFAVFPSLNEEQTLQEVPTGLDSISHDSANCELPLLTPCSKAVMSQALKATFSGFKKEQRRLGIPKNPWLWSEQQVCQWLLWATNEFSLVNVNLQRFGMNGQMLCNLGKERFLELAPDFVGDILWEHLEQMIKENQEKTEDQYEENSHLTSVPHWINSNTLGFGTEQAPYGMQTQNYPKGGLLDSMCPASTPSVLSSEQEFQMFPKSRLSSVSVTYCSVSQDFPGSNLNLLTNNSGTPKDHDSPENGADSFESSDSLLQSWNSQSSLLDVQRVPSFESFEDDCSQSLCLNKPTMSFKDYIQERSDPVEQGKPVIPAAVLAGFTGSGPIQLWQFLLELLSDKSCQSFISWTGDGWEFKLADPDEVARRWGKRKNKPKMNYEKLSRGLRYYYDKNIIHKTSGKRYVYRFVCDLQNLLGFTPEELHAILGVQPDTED
As to conditions: protein: recombinant; tags: N-terminal GST; dsDNA, one strand shown. The procedure, abridged: as §1

The target of another assay is T9, SPDEF (Homo sapiens, UniProt O95238 1-335).
T9 sequence: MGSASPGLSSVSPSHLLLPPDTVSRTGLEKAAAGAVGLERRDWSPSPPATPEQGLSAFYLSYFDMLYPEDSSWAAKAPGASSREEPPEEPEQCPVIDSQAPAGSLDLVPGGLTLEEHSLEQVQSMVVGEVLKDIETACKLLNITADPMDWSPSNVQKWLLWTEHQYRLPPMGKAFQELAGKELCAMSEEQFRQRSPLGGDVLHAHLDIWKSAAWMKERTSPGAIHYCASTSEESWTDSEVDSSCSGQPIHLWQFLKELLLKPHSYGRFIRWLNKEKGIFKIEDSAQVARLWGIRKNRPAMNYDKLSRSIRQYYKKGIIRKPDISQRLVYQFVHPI
The conditions noted are these: protein: recombinant; tags: N-terminal GST; dsDNA, one strand shown. The procedure, abridged: as §1

The target in the next assay is T10, ETV7 (Homo sapiens, UniProt Q9Y603 1-341).
T10 sequence: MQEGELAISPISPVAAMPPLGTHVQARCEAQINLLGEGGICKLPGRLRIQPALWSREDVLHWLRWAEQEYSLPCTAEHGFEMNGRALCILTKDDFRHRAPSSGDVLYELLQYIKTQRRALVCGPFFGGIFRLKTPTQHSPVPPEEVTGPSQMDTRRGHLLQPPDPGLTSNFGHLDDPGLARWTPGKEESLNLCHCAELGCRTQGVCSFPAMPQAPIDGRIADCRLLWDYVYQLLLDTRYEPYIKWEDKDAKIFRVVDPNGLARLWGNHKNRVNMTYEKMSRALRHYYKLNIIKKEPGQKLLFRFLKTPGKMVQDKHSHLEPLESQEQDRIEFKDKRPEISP
The conditions noted are these: protein: recombinant; tags: N-terminal GST; dsDNA, one strand shown. The method in brief:
as §1

Another assay concerns the target T11, ELF5 (Homo sapiens, UniProt Q9UKW6-2 1-255).
T11 sequence: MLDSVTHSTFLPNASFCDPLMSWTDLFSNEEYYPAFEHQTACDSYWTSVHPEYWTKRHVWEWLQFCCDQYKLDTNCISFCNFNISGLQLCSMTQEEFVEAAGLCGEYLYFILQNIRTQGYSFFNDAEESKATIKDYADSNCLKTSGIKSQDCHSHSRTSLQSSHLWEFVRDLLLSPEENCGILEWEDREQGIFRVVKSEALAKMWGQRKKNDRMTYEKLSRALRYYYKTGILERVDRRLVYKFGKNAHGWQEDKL
The conditions noted are these: protein: recombinant; tags: N-terminal GST; dsDNA, one strand shown. The method in brief: as §1

A further assay deals with T12, ETV3 (Homo sapiens, UniProt P41162-2 1-143).
T12 sequence: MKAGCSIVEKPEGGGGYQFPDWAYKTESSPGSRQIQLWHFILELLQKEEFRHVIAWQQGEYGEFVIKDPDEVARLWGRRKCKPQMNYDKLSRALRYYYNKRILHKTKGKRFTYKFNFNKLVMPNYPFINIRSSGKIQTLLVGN
The conditions noted are these: protein: recombinant; tags: N-terminal GST; dsDNA, one strand shown. The method in brief:
as §1

The target of another assay is ETV6 (Homo sapiens, UniProt P41212 1-452). As to conditions: protein: recombinant; tags: N-terminal GST; dsDNA, one strand shown. The method in brief:
as §1

ETV1, sequence (P50549 whole entry): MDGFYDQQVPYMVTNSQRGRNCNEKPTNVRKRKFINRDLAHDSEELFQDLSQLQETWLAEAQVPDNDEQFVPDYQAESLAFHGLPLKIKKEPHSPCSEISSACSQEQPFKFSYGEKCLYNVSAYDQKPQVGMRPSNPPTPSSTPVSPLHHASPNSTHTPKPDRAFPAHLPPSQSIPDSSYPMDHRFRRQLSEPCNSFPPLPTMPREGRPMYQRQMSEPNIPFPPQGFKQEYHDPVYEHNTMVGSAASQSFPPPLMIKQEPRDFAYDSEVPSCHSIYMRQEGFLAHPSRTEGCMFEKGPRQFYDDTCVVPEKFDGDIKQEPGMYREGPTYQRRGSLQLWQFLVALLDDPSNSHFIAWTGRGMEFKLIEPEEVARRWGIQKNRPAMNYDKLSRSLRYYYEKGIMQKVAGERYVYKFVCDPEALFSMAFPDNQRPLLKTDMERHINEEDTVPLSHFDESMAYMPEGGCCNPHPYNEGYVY
ELF4, sequence (Q99607 whole entry): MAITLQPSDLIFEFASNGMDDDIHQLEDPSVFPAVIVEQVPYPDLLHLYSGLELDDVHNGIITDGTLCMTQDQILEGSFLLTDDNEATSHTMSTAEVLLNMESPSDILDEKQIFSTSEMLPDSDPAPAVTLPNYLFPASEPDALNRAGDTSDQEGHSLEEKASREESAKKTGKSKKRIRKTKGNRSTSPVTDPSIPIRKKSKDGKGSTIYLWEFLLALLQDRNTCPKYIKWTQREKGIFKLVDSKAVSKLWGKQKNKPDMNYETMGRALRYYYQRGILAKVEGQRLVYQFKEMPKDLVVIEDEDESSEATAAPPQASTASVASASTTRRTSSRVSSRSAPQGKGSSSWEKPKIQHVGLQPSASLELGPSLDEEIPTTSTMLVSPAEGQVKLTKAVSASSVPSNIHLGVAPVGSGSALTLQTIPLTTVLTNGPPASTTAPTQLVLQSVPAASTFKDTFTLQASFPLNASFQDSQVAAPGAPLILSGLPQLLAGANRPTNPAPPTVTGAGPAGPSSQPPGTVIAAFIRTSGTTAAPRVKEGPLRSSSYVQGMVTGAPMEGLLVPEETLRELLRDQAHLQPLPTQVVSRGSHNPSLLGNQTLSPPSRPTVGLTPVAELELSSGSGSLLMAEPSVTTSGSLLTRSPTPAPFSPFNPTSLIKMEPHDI
ETV5, sequence (P41161 whole entry): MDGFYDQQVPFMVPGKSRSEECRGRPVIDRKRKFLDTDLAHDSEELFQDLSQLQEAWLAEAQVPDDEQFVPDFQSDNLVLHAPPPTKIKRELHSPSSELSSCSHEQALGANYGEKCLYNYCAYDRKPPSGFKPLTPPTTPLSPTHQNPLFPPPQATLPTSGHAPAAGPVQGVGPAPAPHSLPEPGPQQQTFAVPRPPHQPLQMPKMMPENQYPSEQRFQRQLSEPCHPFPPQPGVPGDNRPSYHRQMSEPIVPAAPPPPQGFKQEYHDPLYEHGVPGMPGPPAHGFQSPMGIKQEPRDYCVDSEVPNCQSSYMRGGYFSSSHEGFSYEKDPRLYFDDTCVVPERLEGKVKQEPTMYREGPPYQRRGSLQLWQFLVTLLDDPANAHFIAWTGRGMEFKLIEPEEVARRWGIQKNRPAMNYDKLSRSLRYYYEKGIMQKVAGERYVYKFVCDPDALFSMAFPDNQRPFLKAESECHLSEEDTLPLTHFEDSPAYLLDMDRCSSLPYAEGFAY
CRX, sequence (O43186 whole entry): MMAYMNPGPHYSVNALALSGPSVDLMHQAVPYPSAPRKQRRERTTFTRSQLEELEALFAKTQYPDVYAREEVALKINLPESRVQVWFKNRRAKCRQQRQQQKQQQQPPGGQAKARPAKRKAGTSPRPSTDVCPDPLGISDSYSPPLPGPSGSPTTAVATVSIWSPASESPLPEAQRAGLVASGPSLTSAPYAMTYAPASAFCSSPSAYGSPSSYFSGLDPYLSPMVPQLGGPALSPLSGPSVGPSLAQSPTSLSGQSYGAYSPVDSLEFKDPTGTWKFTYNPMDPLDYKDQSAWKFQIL
HSF1, sequence (Q00613 whole entry): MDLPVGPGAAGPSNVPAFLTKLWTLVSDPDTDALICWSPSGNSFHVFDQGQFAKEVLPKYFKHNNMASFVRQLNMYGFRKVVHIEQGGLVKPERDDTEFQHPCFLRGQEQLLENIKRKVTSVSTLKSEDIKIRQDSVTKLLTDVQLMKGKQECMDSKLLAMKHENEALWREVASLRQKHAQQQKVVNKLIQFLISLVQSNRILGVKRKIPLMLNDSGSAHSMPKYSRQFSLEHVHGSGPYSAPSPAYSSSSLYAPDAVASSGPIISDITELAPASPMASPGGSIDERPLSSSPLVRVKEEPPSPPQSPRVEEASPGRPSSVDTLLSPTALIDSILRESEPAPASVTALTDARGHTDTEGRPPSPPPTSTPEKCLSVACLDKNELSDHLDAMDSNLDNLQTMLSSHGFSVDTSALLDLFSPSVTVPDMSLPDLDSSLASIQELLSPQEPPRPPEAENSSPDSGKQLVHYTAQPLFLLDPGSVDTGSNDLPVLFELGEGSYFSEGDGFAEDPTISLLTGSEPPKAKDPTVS
ETV6, sequence (P41212 whole entry): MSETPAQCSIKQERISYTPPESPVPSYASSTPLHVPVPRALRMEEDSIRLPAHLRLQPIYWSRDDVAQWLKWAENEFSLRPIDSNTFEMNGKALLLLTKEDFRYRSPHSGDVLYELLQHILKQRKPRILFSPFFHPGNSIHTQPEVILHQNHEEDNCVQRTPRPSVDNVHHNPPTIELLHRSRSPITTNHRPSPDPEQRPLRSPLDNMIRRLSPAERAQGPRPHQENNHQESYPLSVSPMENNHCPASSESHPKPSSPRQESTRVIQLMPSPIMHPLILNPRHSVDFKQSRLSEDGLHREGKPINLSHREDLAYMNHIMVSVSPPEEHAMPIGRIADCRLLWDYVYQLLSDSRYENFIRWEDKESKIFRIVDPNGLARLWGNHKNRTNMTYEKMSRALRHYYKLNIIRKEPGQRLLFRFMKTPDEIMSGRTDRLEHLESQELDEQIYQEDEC

Take CCCATA: the binding signal was 1.24 fold enrichment (6-mer frequency, TF over GST control) in the assay with FEV; 1.23 fold enrichment (6-mer frequency, TF over GST control) in the assay with ETV5; 1.14 fold enrichment (6-mer frequency, TF over GST control) in the assay with HSF1; 1.31 fold enrichment (6-mer frequency, TF over GST control) with SPIC; 1.32 fold enrichment (6-mer frequency, TF over GST control) with ELF4; 1.06 fold enrichment (6-mer frequency, TF over GST control) in the assay with ELK4. Moreover, the binding signal is 1.3 fold enrichment (6-mer frequency, TF over GST control) with ETV2; 1.33 fold enrichment (6-mer frequency, TF over GST control) in the assay with ELF3; 1.24 fold enrichment (6-mer frequency, TF over GST control) in the assay with CRX; 1.24 fold enrichment (6-mer frequency, TF over GST control) with ETV1; 1.19 fold enrichment (6-mer frequency, TF over GST control) in the assay with ERF; 1.34 fold enrichment (6-mer frequency, TF over GST control) with ETV3L. For the same sequence, the binding signal is 1.29 fold enrichment (6-mer frequency, TF over GST control) with ETS2; 1.19 fold enrichment (6-mer frequency, TF over GST control) in the assay with SPDEF; 1.19 fold enrichment (6-mer frequency, TF over GST control) with ETV7; 1.25 fold enrichment (6-mer frequency, TF over GST control) with ELF5; 1.21 fold enrichment (6-mer frequency, TF over GST control) with ETV3; 1.31 fold enrichment (6-mer frequency, TF over GST control) in the assay with ETV6.
